Experimental data: PubChem BioAssay AID743325 (National Center for Advancing Translational Sciences (NCATS), 2014)
The source made the active and inactive calls. Calls follow the shape of the full dose curve. Numbered stars: 1 amine (or outer) side, 2 acyl side, 3 side chain; on linkers, the order of the positions; unused ones are H or OH. Bridge positions count the residues as written; N and C are the ends. Square brackets hold non-standard residues; d marks the D form. Peptide text beside a SMILES is read from it. I, II: the chains in the order shown. Actinocin(9to1) = Cc1c2oc3c(C)ccc(C(=O)[*:1])c3nc-2c(C(=O)[*:2])c(N)c1=O; NMeV = CN[CH](C(=O)O)C(C)C; Orn = NCCC[C@H](N)C(=O)O; Sar = CNCC(=O)O

assay: qHTS profiling of Chloroquine Analogs as inhibitors of Plasmodium falciparum (3D7) proliferation; conditions: activity change, negative = inhibition: at 28.7 µM (top of the series) unless noted
Description: Plasmodium falciparum is a virulent malarial parasite that kills 1-2 million people worldwide each year. Transmitted by mosquitoes, the sporozoite form of the parasite enters the blood stream to infect hepatocytes, where they become merozoites that infect red blood cells (erythrocytes). Within erythrocytes, merozoites begin a […] cycle of growth and division, after which the parasite is released to infect new red blood cells. Gametocytes, which form within erythrocytes as well, circulate in the bloodstream and are ingested by the mosquito, thereby completing the life cycle. To profile malarial isolates for differential chemical responses and to identify inhibitors of malarial growth, an assay that measures P. falciparum growth and replication within erythrocytes was employed. This assay uses a DNA binding fluorescent dye (SYBR Green) to detect parasite DNA following cell lysis. Because mature erythrocytes lack DNA, only Plasmodium-derived DNA is detected.
The SYBR Green viability assay was adapted from a method described previously (Plouffe et al., 2008). For screening 3 ul culture medium was dispensed into 1536 well black clear bottom plates (Aurora Biotechnologies) using a Multidrop Combi (Thermo Fisher Scientific Inc.), 23 nL compounds in DMSO were added by a pin tool (Kalypsys), and 5 ul of erythrocytes infected with P. falciparum (0.3% parasitemia, 2.5% hematocrit final concentration) were added. The plates were incubated at 37 C in a humidified incubator in 5% CO2 for 72 h, and 2 ul lysis buffer (20 mM Tris HCl, 10 mM EDTA, 0.16% saponin, 1.6% triton X, 10X SYBR Green I supplied as 10,000X […] by Invitrogen) was added to each well. The plates were mixed for 25 sec with gentle shaking and incubated overnight at room temperature in the dark. The following morning, fluorescence intensity at 485(14) nm excitation and 535(25) nm emission wavelengths was measured on an EnVision (Perkin Elmer) plate reader. Plate reads were normalized relative to the control inhibitor (0.29 uM artemisinin) and vehicle (DMSO) wells present on each plate and then corrected by an algorithm using vehicle-only control plates at the beginning and end of the compound plate stack.

Q: For NC(=NCc1ccccc1)NC(=O)c1nc(Cl)c(N)nc1N, which activity change, negative = inhibition is on record?
A: -99.4%

Q: With CCCC[C@@H]1C[C@@H](C(=O)NC([C@H](C)Cl)[C@H]2O[C@H](S)[C@H](O)[C@@H](O)[C@@H]2O)N(C)C1 (stereo not given in full) as the compound, how does the “activity change, negative = inhibition” value read?
A: -71.5% (inactive)

Q: With CC(CNC1CCCCC1)OC(=O)c1ccccc1 (stereo not given) as the compound, how does the “activity change, negative = inhibition” value read?
A: 9.78% [at 14.2 µM] (inactive)

Q: For O[C@H](c1cc(C(F)(F)F)nc2c(C(F)(F)F)cccc12)[C@H]1CCCCN1, which “activity change, negative = inhibition” value is on record?
A: 193% [at 14.2 µM] (inactive)

Q: For C[C@@H]1[C@@H](C(=O)C[C@H]2O[C@@H]3O[C@]4(C)CC[C@@H]5[C@H](C)CC[C@@H]([C@H]2C)[C@@]35OO4)O[C@@H]2O[C@]3(C)CC[C@H]4[C@H](C)CC[C@@H]1[C@@]24OO3, which Potency is on record?
A: 1.7 nM (active)

Q: With C[C@@H]1[C@@H](CC(C[C@H]2O[C@@H]3O[C@]4(C)CC[C@@H]5[C@H](C)CC[C@@H]([C@H]2C)[C@@]35OO4)C[S+](=O)([O-])c2ccc(COC(=O)N(C)C)cc2)O[C@@H]2O[C@]3(C)CC[C@H]4[C@H](C)CC[C@@H]1[C@@]24OO3 (stereo not given in full) as the compound, how does the “activity change, negative = inhibition” value read?
A: 188% (inactive)

Q: With CC(=O)O[C@@]12CO[C@@H]1C[C@H](O)[C@@]1(C)C(=O)[C@H](O)C3=C(C)[C@@H](OC(=O)[C@H](O)[C@@H](NC(=O)OC(C)(C)C)c4ccccc4)C[C@@](O)([C@@H](OC(=O)c4ccccc4)[C@H]21)C3(C)C as the compound, how does the “activity change, negative = inhibition” value read?
A: 177% (inactive)

Q: For CNCCC(Oc1ccccc1OC)c1ccccc1 (stereo not given), which activity change, negative = inhibition is on record?
A: -93.6%

Q: With CCCCCCCCCCOc1cc2c(=O)c(C(=O)OCC)c[nH]c2cc1OCC as the compound, how does the “activity change, negative = inhibition” value read?
A: 208% (inactive)

Q: With C#C[C@]1(O)CC[C@@H]2[C@H]3CCC4=CC(=O)CC[C@H]4[C@H]3C(=C)C[C@@]21CC as the compound, how does the “activity change, negative = inhibition” value read?
A: 177% (inactive)

Q: For C=CCON=C(C[C@H]1O[C@@H]2O[C@]3(C)CC[C@@H]4[C@H](C)CC[C@@H]([C@H]1C)[C@@]24OO3)[C@H]1O[C@@H]2O[C@]3(C)CC[C@H]4[C@H](C)CC[C@@H]([C@@H]1C)[C@@]24OO3, which activity change, negative = inhibition is on record?
A: -102%

Q: Which activity change, negative = inhibition does the source give for CCc1ccc(OCc2ccccc2C(=O)Nc2ccc3nc(C)cc(N)c3c2)cc1 here?
A: -101%

Q: Which Potency does the source give for C[C@H](N)CN1CCc2ccc(Br)cc21 here?
A: 1680 nM (active)

Q: Which Potency does the source give for CN([C@@H](Cc1ccc(OS(=O)(=O)c2cccc3cnccc23)cc1)C(=O)N1CCN(c2ccccc2)CC1)S(=O)(=O)c1cccc2cnccc12 here?
A: 237 nM (active)

Q: For CC[C@@H](C)[C@H]1O[C@]2(CC[C@H]1C)C[C@@H]1C[C@@H](CC=C(C)[C@@H](O[C@H]3C[C@H](OC)[C@@H](O[C@H]4C[C@H](OC)[C@@H](O)[C@H](C)O4)[C@H](C)O3)[C@@H](C)C=CC=C3CO[C@@H]4[C@H](O)C(C)=C[C@@H](C(=O)O1)[C@]34O)O2, which activity change, negative = inhibition is on record?
A: -99.9%

Q: With CCCC(=O)O[C@]1(C(=O)CCl)[C@H](C)C[C@@H]2[C@H]3CCC4=CC(=O)C=C[C@]4(C)[C@@]3(F)C(=O)C[C@@]21C as the compound, how does the activity change, negative = inhibition read?
A: -101%

Q: With C/C(=C\c1csc(C)n1)[C@@H]1C[C@@H]2O[C@]2(C)CCC[C@H](C)[C@H](O)[C@@H](C)C(=O)C(C)(C)[C@@H](O)CC(=O)O1 as the compound, how does the “activity change, negative = inhibition” value read?
A: 35.6% (inactive)

Q: For C[N+]1(C)CCC(=C(c2ccccc2)c2ccccc2)CC1, which activity change, negative = inhibition is on record?
A: -94.2% [at 14.2 µM]

Q: Which activity change, negative = inhibition does the source give for C[C@@H]1CCC2[C@@H](C)[C@@H](O)O[C@@H]3O[C@@]4(C)CC[C@@H]1[C@@]23OO4 (stereo not given in full) here?
A: -101%

Q: Which Potency does the source give for CCCCN(CCCC)CCC(O)c1cc2c(Cl)cc(Cl)cc2c2cc(C(F)(F)F)ccc12 (stereo not given) here?
A: 5.1 nM (active)

Q: For C[C@@H]1[C@@H](CC(C[C@H]2O[C@@H]3O[C@]4(C)CC[C@@H]5[C@H](C)CC[C@@H]([C@H]2C)[C@@]35OO4)C(=O)NCc2ccc(F)cc2)O[C@@H]2O[C@]3(C)CC[C@H]4[C@H](C)CC[C@@H]1[C@@]24OO3 (stereo not given in full), which activity change, negative = inhibition is on record?
A: -101%

Q: Which Potency does the source give for O=C(C[C@@H]1NCCC[C@@H]1O)Cn1cnc2ccccc2c1=O here?
A: 2.7 nM (active)

Q: With Oc1cc(Cl)ccc1Oc1ccc(Cl)cc1Cl as the compound, how does the Potency read?
A: 1880 nM (active)

Q: For CN(C)CC/C=C1\c2ccccc2COc2ccccc21, which Potency is on record?
A: 2020 nM (active)

Q: Which activity change, negative = inhibition does the source give for C=C[C@@H]1CN2CC[C@@H]1C[C@H]2[C@H](O)c1ccnc2ccc(OC)cc12 here?
A: -98.6%

Q: Which activity change, negative = inhibition does the source give for C[C@@H]1Cc2c([nH]c3cc(Cl)c(F)cc23)[C@]2(N1)C(=O)Nc1ccc(Cl)cc12 here?
A: -101%

Q: With CC(C)C[C@@H]1NC(=O)[C@H](CCCN)NC(=O)[C@H](C(C)C)NC(=O)[C@@H]2CCCN2C(=O)[C@@H](Cc2ccccc2)NC(=O)[C@H](CC(C)C)NC(=O)[C@H](CCCN)NC(=O)[C@H](C(C)C)NC(=O)[C@@H]2CCCN2C(=O)[C@@H](Cc2ccccc2)NC1=O (cyclo(V[Orn]L[dF]PV[Orn]L[dF]P)) as the compound, how does the activity change, negative = inhibition read?
A: -102%

Q: With COc1cc(NC(C)CCCN)c2ncccc2c1 (stereo not given) as the compound, how does the Potency read?
A: 902 nM (active)

Q: Which “activity change, negative = inhibition” value does the source give for CN(C)CCOC(c1ccccc1)c1ccccc1 here?
A: -8.32% (inactive)

Q: Which “activity change, negative = inhibition” value does the source give for CCOc1ccccc1O[C@H](c1ccccc1)[C@H]1CNCCO1 here?
A: 192% (inactive)

Q: Which Potency does the source give for Cc1c2oc3c(C)ccc(C(=O)NC4C(=O)NC(C(C)C)C(=O)N5CCCC5C(=O)N(C)CC(=O)N(C)C(C(C)C)C(=O)OC4C)c3nc-2c(C(=O)NC2C(=O)NC(C(C)C)C(=O)N3CCCC3C(=O)N(C)CC(=O)N(C)C(C(C)C)C(=O)OC2C)c(N)c1=O (stereo not given) (I: TVP[Sar][NMeV] / II: TVP[Sar][NMeV]; ester I:1-I:C, II:1-II:C; linker I:N-II:N via Actinocin(9to1); configuration not given here) here?
A: 2.1 nM (active)

Q: For CNC(=O)c1cc(Oc2ccc(NC(=O)Nc3ccc(Cl)c(C(F)(F)F)c3)cc2)ccn1, which activity change, negative = inhibition is on record?
A: -100%

Q: With C=Cc1c(C)c2cc3nc(cc4[nH]c(cc5nc(cc1[nH]2)C(C)=C5CCC(=O)OC)c(CCC(=O)O)c4C)[C@@]1(C)C3=CC=C(C(=O)OC)[C@H]1C(=O)OC as the compound, how does the “activity change, negative = inhibition” value read?
A: 179% [at 14.2 µM] (inactive)

Q: With COC(=O)C1C2CC3c4[nH]c5cc(OC)ccc5c4CCN3CC2CC(OC(=O)c2cc(OC)c(OC)c(OC)c2)C1OC (stereo not given) as the compound, how does the activity change, negative = inhibition read?
A: -101% [at 57.5 µM]

Q: With CCN(CC)CCOc1ccc2c(=O)c3ccc(Cl)cc3n(CCN(CC)CC)c2c1 as the compound, how does the activity change, negative = inhibition read?
A: -101%

Q: For Cc1cccc(C)c1NC(=O)C(C)N (stereo not given), which “activity change, negative = inhibition” value is on record?
A: -9.46% [at 14.2 µM] (inactive)

Q: For Cc1nc2c(C#N)cccc2n1-c1ccc(C(=O)NC2CC2)s1, which activity change, negative = inhibition is on record?
A: -100%

Q: With C=CC(C)=C[C@@]1(C)SC(=O)C(C)=C1O as the compound, how does the “activity change, negative = inhibition” value read?
A: -4.55% (inactive)

Q: Which activity change, negative = inhibition does the source give for COc1cc2c(Nc3ccc(NC(=O)c4ccccc4)cc3)ncnc2cc1OCCCN1CCOCC1 here?
A: -100%

Q: For CN1CC[C@H](CN2c3ccccc3Sc3ccccc32)C1, which “activity change, negative = inhibition” value is on record?
A: -79.7% (inactive)
